# Laboratory results taken from PubChem BioAssay.
# Several values for one entry are separate records, joined by “and”; a condition that tells them apart may be missing. Equal values may be shown once. Activity calls are given as the source filed them.
# Columns and labels:
# [1] = binders of probe aFSTL3 on microarray, primary screen, stem cell growth factor project, biochemical, small-molecule microarray, fluorescence 635/667 (AID 1064); conditions: higher = more signal;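 also: measures binding of the biotinylated anti-FSTL3 antibody to printed compounds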
# [2] = binders from COS7 lysate, DM2A8 probe, primary screen, torsin A project, cell lysate, small-molecule microarray, fluorescence 635/667 (AID 1065); conditions: higher = more signal, COS7 lysate expressing mutant human TOR1A
# [3] = binders of probe aFGF2 on microarray, primary screen, stem cell growth factor project, biochemical, small-molecule microarray, fluorescence 635/667 (AID 1067); conditions: higher = more signal;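 also: measures binding of biotinylated aFGF2 protein to printed compounds on slides; z-score merges feature fluorescence and signal-to-noise across triplicate slides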
# [4] = binders of probe aFGF10 on microarray, primary screen, stem cell growth factor project, biochemical, small-molecule microarray, fluorescence 635/667 (AID 1071); conditions: higher = more signal;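 also: score merges 667 nm spot intensity and signal to noise from triplicate slides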
# [5] = molecular target: Neurogenic locus notch homolog protein 2 (Homo sapiens) (UniProt Q04721); assay: Notch2 binders on small-molecule microarrays, primary screen, biochemical, small-molecule microarray, 635 nm fluorescence, stem cell growth factors (AID 1073); conditions: Notch2 binding, higher = more signal
# [6] = molecular target: Pro-neuregulin-1, membrane-bound isoform (Homo sapiens) (UniProt Q02297); assay: NRG1 binders on small-molecule microarrays, primary screen, psychiatric disease protein project, biochemical, small-molecule microarray, fluorescence 635/667 (AID 1075); conditions: NRG1 binding, 635 nm fluorescence, higher = more signal;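 also: score combines 667 nm spot fluorescence with signal to noise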
# [7] = tested on: Neuregulin-1 EGF-like domain; assay: binders of neuregulin-1 EGF-like domain, primary screen, biochemical, small-molecule microarray, 635 nm fluorescence (AID 1081); conditions: small-molecule microarray binding, higher = more signal;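 also: binding of the protein to compounds printed on small-molecule microarray slides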
# [8] = FRG1 promoter luciferase signal modulators, primary screen, FRG1 inhibition for FSHD, cell-based, C2C12 myotubes, firefly/Renilla luciferase, luminescence (AID 1084); conditions: higher = more signal, called active from +8 up or from −8 down
# [9] = binders of probe aFST on microarray, primary screen, stem cell growth factor project, biochemical, small-molecule microarray, fluorescence 635/667 (AID 1086); conditions: higher = more signal;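 also: score merges 667 nm fluorescence with signal-to-noise of each printed compound spot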
# [10] = binders of probe aHhip on microarray, primary screen, stem cell growth factor project, biochemical, small-molecule microarray, fluorescence 635/667 (AID 1087); conditions: higher = more signal;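 also: score merges spot fluorescence at 667nm with spot signal to noise ratio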
# Chain of Neurogenic locus notch homolog protein 2 (Homo sapiens) (Q04721 whole entry, looked up, canonical isoform): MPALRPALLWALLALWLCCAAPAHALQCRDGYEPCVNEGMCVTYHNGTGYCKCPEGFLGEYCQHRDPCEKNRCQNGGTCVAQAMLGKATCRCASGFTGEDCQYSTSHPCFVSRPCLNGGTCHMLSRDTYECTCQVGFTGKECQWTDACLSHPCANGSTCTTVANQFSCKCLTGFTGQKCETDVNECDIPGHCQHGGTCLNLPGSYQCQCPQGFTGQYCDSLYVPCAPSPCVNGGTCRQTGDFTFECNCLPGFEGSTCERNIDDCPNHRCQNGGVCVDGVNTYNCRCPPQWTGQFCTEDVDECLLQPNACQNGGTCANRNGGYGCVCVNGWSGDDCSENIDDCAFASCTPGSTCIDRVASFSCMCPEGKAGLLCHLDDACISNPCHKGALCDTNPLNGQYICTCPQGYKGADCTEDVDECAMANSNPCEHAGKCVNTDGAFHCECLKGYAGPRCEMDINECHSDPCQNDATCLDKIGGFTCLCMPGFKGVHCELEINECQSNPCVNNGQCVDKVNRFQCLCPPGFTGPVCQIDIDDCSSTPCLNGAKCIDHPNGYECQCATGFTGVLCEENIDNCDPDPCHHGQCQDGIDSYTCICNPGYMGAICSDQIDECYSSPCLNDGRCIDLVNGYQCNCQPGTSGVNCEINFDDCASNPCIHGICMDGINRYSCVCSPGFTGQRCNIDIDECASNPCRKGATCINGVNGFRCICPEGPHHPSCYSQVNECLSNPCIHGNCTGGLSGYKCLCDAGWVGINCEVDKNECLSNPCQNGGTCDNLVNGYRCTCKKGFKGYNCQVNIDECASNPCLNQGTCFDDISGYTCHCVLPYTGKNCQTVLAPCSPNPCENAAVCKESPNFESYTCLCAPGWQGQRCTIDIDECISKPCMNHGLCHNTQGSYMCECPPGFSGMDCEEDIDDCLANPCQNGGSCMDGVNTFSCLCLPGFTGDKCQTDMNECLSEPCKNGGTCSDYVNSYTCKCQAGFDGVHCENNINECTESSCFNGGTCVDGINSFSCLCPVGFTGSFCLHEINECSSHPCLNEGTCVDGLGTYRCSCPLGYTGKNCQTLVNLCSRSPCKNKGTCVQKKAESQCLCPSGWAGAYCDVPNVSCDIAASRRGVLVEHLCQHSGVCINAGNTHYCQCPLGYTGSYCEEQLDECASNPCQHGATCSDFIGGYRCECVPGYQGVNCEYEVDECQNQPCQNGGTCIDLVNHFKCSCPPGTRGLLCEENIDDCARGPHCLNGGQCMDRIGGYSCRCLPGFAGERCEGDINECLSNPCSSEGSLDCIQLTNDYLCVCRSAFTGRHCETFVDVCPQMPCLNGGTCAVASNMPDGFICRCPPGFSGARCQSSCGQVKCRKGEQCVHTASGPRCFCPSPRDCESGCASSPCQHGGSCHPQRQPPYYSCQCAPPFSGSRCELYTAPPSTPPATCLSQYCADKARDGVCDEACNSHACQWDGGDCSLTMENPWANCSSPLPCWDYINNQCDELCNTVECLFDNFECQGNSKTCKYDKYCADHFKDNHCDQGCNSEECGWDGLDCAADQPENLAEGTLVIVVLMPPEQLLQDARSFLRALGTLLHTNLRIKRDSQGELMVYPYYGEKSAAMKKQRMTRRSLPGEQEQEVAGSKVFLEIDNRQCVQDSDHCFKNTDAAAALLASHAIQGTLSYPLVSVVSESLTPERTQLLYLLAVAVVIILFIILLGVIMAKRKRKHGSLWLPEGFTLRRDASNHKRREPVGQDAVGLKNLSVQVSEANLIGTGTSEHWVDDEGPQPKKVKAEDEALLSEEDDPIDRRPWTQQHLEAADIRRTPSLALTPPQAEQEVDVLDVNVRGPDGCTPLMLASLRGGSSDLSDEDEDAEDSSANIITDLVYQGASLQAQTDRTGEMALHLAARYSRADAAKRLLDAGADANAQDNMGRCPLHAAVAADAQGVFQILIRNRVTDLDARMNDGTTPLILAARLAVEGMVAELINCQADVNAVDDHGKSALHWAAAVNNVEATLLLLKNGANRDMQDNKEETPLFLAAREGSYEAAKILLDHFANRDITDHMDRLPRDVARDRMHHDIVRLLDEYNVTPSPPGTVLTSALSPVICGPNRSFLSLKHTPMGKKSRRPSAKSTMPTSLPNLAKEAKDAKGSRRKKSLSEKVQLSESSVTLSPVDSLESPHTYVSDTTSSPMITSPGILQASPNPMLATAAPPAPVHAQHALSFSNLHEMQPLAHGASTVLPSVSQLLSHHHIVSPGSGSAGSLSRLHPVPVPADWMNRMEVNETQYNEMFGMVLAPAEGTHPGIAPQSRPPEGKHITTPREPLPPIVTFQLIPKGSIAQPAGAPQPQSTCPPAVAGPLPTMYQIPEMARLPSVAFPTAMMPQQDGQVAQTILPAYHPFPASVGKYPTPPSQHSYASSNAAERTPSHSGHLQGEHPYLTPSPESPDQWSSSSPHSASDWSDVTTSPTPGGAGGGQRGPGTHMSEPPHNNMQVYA
# Chain of Pro-neuregulin-1, membrane-bound isoform (Homo sapiens) (Q02297 whole entry, looked up, the tested form may be a part, canonical isoform): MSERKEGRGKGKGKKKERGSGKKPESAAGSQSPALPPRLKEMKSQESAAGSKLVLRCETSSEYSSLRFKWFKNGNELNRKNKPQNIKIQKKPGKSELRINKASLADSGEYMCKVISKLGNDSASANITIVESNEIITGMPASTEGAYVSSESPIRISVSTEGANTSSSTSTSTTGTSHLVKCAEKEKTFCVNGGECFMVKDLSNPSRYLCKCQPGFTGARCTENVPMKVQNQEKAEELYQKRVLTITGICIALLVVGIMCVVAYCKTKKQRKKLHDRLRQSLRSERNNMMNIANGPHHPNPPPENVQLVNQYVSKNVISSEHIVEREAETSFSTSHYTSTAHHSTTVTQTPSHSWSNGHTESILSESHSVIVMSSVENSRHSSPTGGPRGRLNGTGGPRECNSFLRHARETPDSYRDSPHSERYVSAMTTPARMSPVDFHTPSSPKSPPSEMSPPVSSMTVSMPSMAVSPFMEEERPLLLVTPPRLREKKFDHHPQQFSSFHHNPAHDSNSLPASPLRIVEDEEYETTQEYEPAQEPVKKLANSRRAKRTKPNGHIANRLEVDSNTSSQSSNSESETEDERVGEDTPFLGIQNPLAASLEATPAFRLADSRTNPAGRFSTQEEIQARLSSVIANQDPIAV
Compound,composite z-score [1],composite z-score [2],composite z-score [3],composite z-score [4],composite z-score [5],composite z-score [6],composite z-score [7],z-score [8],composite z-score [9],composite z-score [10]
COC(=O)CC=C[C@@H](C)[C@@H](CO)NS(=O)(=O)c1ccc(C)cc1,-0.659 and -0.717,0.406 and 0.605,-0.108 and -0.0656,0.242 and 0.526,0.157 and 0.444,-0.386 and -0.0111,0.081 and 0.253,0.862 (inactive) and -1.81 (inactive),0.544 and 0.35,-0.147 and 0.0505
C=CCN(CCCC)C(=O)C1N(CCOCCO)C(=O)C2C(C(=O)O)C3C=CC21O3 (stereo not given),0.398 and 0.725,-1.98 and -0.776,-0.209 and -0.116,-1.13 and -0.467,-1.17 and -2.39,1.64 and -0.729,1.61 and 1.51,0.75 (inactive) and 0.0827 (inactive),-0.792 and -1.02,-0.169 and -0.306
O=C1C[C@]2(c3ccc([N+](=O)[O-])cc3)C(=O)N(Cc3ccccc3)c3cc(CO)ccc3[C@H]2N1C1CCCCC1,-0.391 and -0.0715,0.0304 and -0.0759,-0.145 and 0.103,-0.416 and 0.208,0.168 and 0.853,-0.183 and 0.819,1.25 and 1.12,-0.0521 (inactive) and 0.981 (inactive),-0.0791 and -0.129,-0.185 and 1.38
COC(=O)c1c2oc(c1C(=O)OC)C(=O)N[C@@H](Cc1ccccc1)Cn1cc(nn1)C1(CCCCC1)NC(=O)N[C@H](CO)CC2,0.345 and -0.428,-0.946 and -0.603,-0.0558 and -0.0752,0.866 and 0.262,0.395 and 0.428,1.23 and 0.0012,1.31 and 0.747,-0.818 (inactive) and -1 (inactive),0.247 and 0.182,-0.0346 and -0.13
C=CCN(C(=O)C1N(c2c(Cl)cccc2CO)C(=O)C2C(C(=O)O)C3C=CC21O3)C(C)(C)C (stereo not given),-0.933 and 1.87,-1.67 and -0.997,-0.238 and -0.0459,-0.782 and -0.419,-0.872 and -1.15,0.0516 and -0.736,0.0868 and -0.844,0.756 (inactive) and -1.07 (inactive),-0.347 and -0.422,-1.01 and 0.51
COC(=O)C1=C(C)N(Cc2ccccc2)C2=C3C(=O)CCC[C@@H]3[C@@](O)(C(=O)OC)C(=O)N2[C@@H]1c1ccccc1,-0.438 and -0.212,0.999 and -0.117,-0.122 and -0.0125,0.482 and 0.544,0.723 and 0.6,-0.046 and -0.158,0.211 and 0.476,-0.403 (inactive) and 0.0176 (inactive),0.325 and 0.107,0.136 and -0.0994
C=CCN(Cc1ccccc1)C(=O)C(c1cccs1)N(C(=O)/C=C\C(=O)O)c1ccc(CCO)cc1 (stereo not given),1.05 and 0.697,-1.89 and -1.8,-0.175 and -0.232,-1.05 and -0.73,-1.36 and -1.96,-0.789 and -0.264,1.25 and 1.43,0.0388 (inactive) and -0.725 (inactive),-0.966 and -0.865,-0.369 and 0.205
CCOC(=O)NN=C1C[C@@H](O)[C@@H](O)[C@@H]2[C@@H]3C(=O)N(Cc4ccccc4)C(=O)[C@@H]3CC[C@@H]12,-0.629,0.0854,-0.202,0.295,0.388,0.318,-0.026,-0.0833 (inactive),-0.0089,-0.0391
CC(CO)N1C(=O)[C@@H]2C3C(=O)OCCC=C[C@H]3OC23C=CCN(CCN2CCOCC2)C(=O)[C@@H]13 (stereo not given in full),-0.316 and 0.246,-1.28 and 0.759,-0.166 and -0.085,-0.376 and -0.591,-0.0931 and 0.0406,-0.256 and 1.91,0.678 and 0.666,0.12 (inactive) and 0.497 (inactive),0.106 and 0.0417,-0.399 and -0.119
CC(C)=NO[C@@H](C)c1cc(-c2c(C)cc(C)cc2C)no1,1.18,-0.146,-0.135,0.0794,-0.243,-0.0227,-0.304,0.122 (inactive),-0.163,0.0854
COc1ccc(-c2ccc3c(n2)CCCN3CC(O)CN2CCCc3nc(-c4ccc(Br)cc4)ccc32)cc1 (stereo not given),0.0623 and 0.0721,0.744 and 0.464,0.12,0.505 and 0.348,0.684 and 0.709,1.05 and 0.841,0.973 and 0.101,3.12 (inactive) and 3.15 (inactive),0.584 and 0.306,0.281 and 0.167
CO[C@@H]1COC(=O)[C@H](Cc2ccccc2)NC(=O)CC=C[C@@H](C)[C@H](OC)COC(=O)[C@@H](C)NC(=O)CC=C[C@H]1C,-0.501 and -1.33,1.23 and 0.603,-0.132 and -0.168,0.0044 and 0.401,-0.223 and -0.012,-0.258 and -0.159,0.383 and 0.284,0.361 (inactive) and -0.178 (inactive),0.409 and -0.084,0.154 and -0.271
CC(C)CON=C1C[C@@H](O)[C@@H](O)[C@@H]2[C@@H]3C(=O)N(c4cccc(Oc5ccccc5)c4)C(=O)[C@@H]3CC[C@H]12,-0.273,0.459,-0.179,0.253,0.547,0.685,0.781,-0.423 (inactive),0.769,-0.0645
C=CCN(C(=O)C(c1cccs1)N(CCOCCO)C(=O)/C=C\C(=O)O)c1ccc(OC)cc1 (stereo not given),-0.454 and 0.71,-0.415 and -1.59,-0.103 and -0.186,-0.729 and -1.06,-1.03 and -1.83,-0.933 and -1.12,-0.247 and -0.936,-0.993 (inactive) and -0.205 (inactive),-0.348 and -0.687,-0.301 and -0.226
C=C[C@H](C)[C@@H](O)c1ccc(OCCO)cc1,0.535 and 0.672,-0.549 and -0.859,-0.215 and -0.188,-0.907 and -0.473,-1.9 and -0.991,-0.612 and 0.783,-0.0529 and 0.395,1.94 (inactive) and 2.3 (inactive),-0.552 and -0.723,-0.204 and -0.0393
COC(=O)[C@H](C)NC(=O)CCC1CC(OC(=O)NCCc2ccc(F)cc2)CC2(CCCC(COC(=O)NCCCN3CCCC3=O)O2)O1 (stereo not given in full),-0.78,0.267,-0.0358,0.404,1.25,0.623,1.2,0.434 (inactive),0.367,0.0373
